Data taken from PubChem BioAssay (NCI).
This is part of a sample that, as a whole, favours compounds with a hit. Of some 83,000 tested, about 20% had one in any assay.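 The test compound was applied at a single concentration to cells in 96-well plates for 48 hours, and percent growth was recorded.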

Legend:
Assay in all cases: NCI-60 one-dose screen, 48 h (100 = growth as untreated, 0 = no growth, -100 = all killed); active = growth percent below 10; inactive = the rest
HCT-15 colon = conditions: 10 µM
HT29 colon = conditions: 10 µM
SNB-75 CNS = conditions: 10 µM
U251 CNS = conditions: 10 µM
PC-3 prostate = conditions: 10 µM
SK-MEL-5 melanoma = conditions: 10 µM
UACC-62 melanoma = conditions: 10 µM unless noted
LOX IMVI melanoma = conditions: 10 µM
SK-MEL-28 melanoma = conditions: 10 µM

Measured: growth

CCCCCCCCCCCCCC(=O)Oc1ccc[nH]c1=O
inactive: HCT-15 colon 85.8% | HT29 colon 91.9% | SNB-75 CNS 110% | U251 CNS 96.3% | PC-3 prostate 86.9% | SK-MEL-5 melanoma 97.1% | UACC-62 melanoma 88.7% | LOX IMVI melanoma 44.1% | SK-MEL-28 melanoma 109%

C#Cc1cccc(NC(=O)c2ccc(Cl)cc2Cl)c1
inactive: HCT-15 colon 87.6% | HT29 colon 100% | SNB-75 CNS 106% | U251 CNS 91.3% | PC-3 prostate 82.6% | SK-MEL-5 melanoma 91.1% | UACC-62 melanoma 87.9% | LOX IMVI melanoma 98.5% | SK-MEL-28 melanoma 102%

COc1ccc(C(=O)C(Br)C(Br)C(=O)O)cc1 (centres undefined)
inactive: HCT-15 colon 98.1% | HT29 colon 117% | SNB-75 CNS 87.4% | U251 CNS 104% | PC-3 prostate 110% | SK-MEL-5 melanoma 101% | UACC-62 melanoma 98.4% | LOX IMVI melanoma 97.7% | SK-MEL-28 melanoma 108%

CC1(C)S(=O)(=O)OCCOS1(=O)=O
inactive: HCT-15 colon 101% | HT29 colon 105% | SNB-75 CNS 98.7% | U251 CNS 95% | PC-3 prostate 100% | SK-MEL-5 melanoma 93.6% | UACC-62 melanoma 92.3% | LOX IMVI melanoma 95.2% | SK-MEL-28 melanoma 112%

COc1ccc2c(c1)CCc1c-2n[nH]c1-c1[nH]nc2c1CCc1cc(OC)ccc1-2
inactive: HCT-15 colon 35.6% | HT29 colon 52.3% | SNB-75 CNS 29.3% | U251 CNS 54.2% | PC-3 prostate 50.4% | SK-MEL-5 melanoma 37.2% | UACC-62 melanoma 25.8% | LOX IMVI melanoma 43.8% | SK-MEL-28 melanoma 58.7%

NC(=O)c1ccc(N=C(N)N=C(N)N)cc1
inactive: HCT-15 colon 95.7% | HT29 colon 105% | SNB-75 CNS 91.2% | U251 CNS 101% | PC-3 prostate 93.1% | SK-MEL-5 melanoma 93.6% | UACC-62 melanoma 105% | LOX IMVI melanoma 100% | SK-MEL-28 melanoma 111%

CCC(C)(C)C1CCC(O)CC1 (centres undefined)
inactive: HCT-15 colon 88.9% | HT29 colon 97.5% | SNB-75 CNS 100% | U251 CNS 107% | PC-3 prostate 99.2% | SK-MEL-5 melanoma 97.8% | UACC-62 melanoma 98.2% | LOX IMVI melanoma 91.1% | SK-MEL-28 melanoma 114%

CCC(C#N)(CC)c1ccccc1
inactive: HCT-15 colon 90.6% | HT29 colon 110% | SNB-75 CNS 84.6% | U251 CNS 109% | PC-3 prostate 102% | SK-MEL-5 melanoma 98.6% | UACC-62 melanoma 89.5% | LOX IMVI melanoma 97.9% | SK-MEL-28 melanoma 108%

CC(O)COc1ccc(-c2ccccc2)cc1 (centres undefined)
inactive: HCT-15 colon 96.3% | HT29 colon 116% | SNB-75 CNS 102% | U251 CNS 99.7% | PC-3 prostate 101% | SK-MEL-5 melanoma 99.1% | UACC-62 melanoma 92.4% | LOX IMVI melanoma 101% | SK-MEL-28 melanoma 103%

O=C1NC(=O)C2C(=O)NC(=O)C1C21CCc2ccccc21 (centres undefined)
inactive: HCT-15 colon 105% | HT29 colon 123% | SNB-75 CNS 124% | U251 CNS 106% | PC-3 prostate 90.1% | SK-MEL-5 melanoma 96.3% | UACC-62 melanoma 83.6% | LOX IMVI melanoma 102% | SK-MEL-28 melanoma 113%

Cc1ccc(C)n1-c1ccsc1C(=O)NNC(=O)C(Cl)Cl
inactive: HCT-15 colon 103% | HT29 colon 106% | SNB-75 CNS 104% | U251 CNS 107% | PC-3 prostate 88.5% | SK-MEL-5 melanoma 94.8% | UACC-62 melanoma 93.4% | LOX IMVI melanoma 81.7% | SK-MEL-28 melanoma 112%

COc1cccc(O)c1O
inactive: HCT-15 colon 38.4% | HT29 colon 104% | SNB-75 CNS 56.3% | U251 CNS 65.1% | PC-3 prostate 79.5% | SK-MEL-5 melanoma 55.9% | UACC-62 melanoma 45.5% | LOX IMVI melanoma 53.7% | SK-MEL-28 melanoma 74.1%

C=CCNc1ccccc1
inactive: HCT-15 colon 106% | HT29 colon 98.4% | SNB-75 CNS 82.7% | U251 CNS 106% | PC-3 prostate 85.2% | SK-MEL-5 melanoma 102% | UACC-62 melanoma 89.9% | LOX IMVI melanoma 93.7% | SK-MEL-28 melanoma 99.9%

Cc1cc(C)c(CC(=O)O)c(C)c1
inactive: HCT-15 colon 100% | HT29 colon 99.4% | SNB-75 CNS 93.2% | U251 CNS 103% | PC-3 prostate 103% | SK-MEL-5 melanoma 101% | UACC-62 melanoma 108% | LOX IMVI melanoma 96.5% | SK-MEL-28 melanoma 124%

Nc1ccccc1SC(CC(=O)c1ccccc1)c1c(Cl)cccc1Cl (centres undefined)
inactive: HCT-15 colon 44.5% | HT29 colon 42.5% | SNB-75 CNS 70.6% | U251 CNS 27% | SK-MEL-5 melanoma 81.4% | UACC-62 melanoma 73.9% | LOX IMVI melanoma 22.7% | SK-MEL-28 melanoma 90.8%
